According to PubChem BioAssay AID602393 (Broad Institute, 2012):
The campaign covered roughly 350,000 compounds. About 7,000 (2%) were called active. No stated cut-off is given here; in the data, active means activation above about 40%; inconclusive means no clear call, values can overlap the other calls; inactive means below that. For the sample, actives were picked, then their nearest neighbours and some compounds at random.

assay: raisers of Bmi1 knock-in reporter signal – mouse ES cells, Bmi1 luciferase knock-in, single point, esBAF inhibitor project, primary screen (AID 602393); details: 24 h, at 12.5 µM, hits give high values, 100% = twice the neutral-well signal;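 further: 0% = median of the plate's neutral control wells and 100% = double that signal; a rise in the Bmi1 reporter signal indicates esBAF inhibition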

SMILES | reporter increase
Cc1csc(NC(=O)NC2(C(F)(F)F)Oc3ccccc3O2)n1 | -3.69% (inactive)
C[C@H]1CCCCO[C@H](CN(C)C(=O)Nc2ccccc2)[C@@H](C)CN([C@@H](C)CO)C(=O)c2cc(NC(=O)CCC(F)(F)F)ccc2O1 | -7.05% (inactive)
CCCn1nnc(NC(=O)COc2ccc(CC)cc2)n1 | -6.66% (inactive)
N#C/C=C1\Sc2ccccc2C(=O)N1CC(=O)N1CCN(S(=O)(=O)c2ccccc2)CC1 | 76.9% (active)
COc1ccc(OC)c(NC(=O)Cc2cccs2)c1 | 0.423% (inactive)
C[C@H](CO)N1C[C@H](C)[C@H](CN(C)C(=O)c2cnccn2)Oc2cc(C3=CCCC3)ccc2S1(=O)=O | 4.52% (inactive)
O=C(C[C@@H]1CC[C@@H](NC(=O)C2CC2)[C@H](CO)O1)NCc1ccncc1 | -3.27% (inactive)
CCC(=O)N1C[C@@H](C)[C@@H](OC)CN(C)C(=O)c2ccc(NC(=O)Nc3ccccc3)cc2OC[C@H]1C | 0.261% (inactive)
C[C@@H]1CN([C@@H](C)CO)C(=O)c2cc(NC(=O)Nc3cccc4ccccc34)ccc2O[C@@H](C)CCCCO[C@@H]1CN(C)S(=O)(=O)c1ccc(Cl)cc1 | 2.17% (inactive)
CCCC#Cc1ccc([C@H]2[C@@H](CO)N3CCCCN(S(=O)(=O)Cc4ccccc4)C[C@H]23)cc1 | -7.51% (inactive)
Cc1ccc(OCc2nc(C#N)c(N3CCCC3)o2)cc1 | 6.84% (inactive)
Cc1ccc(NC(=O)COc2ccc(/C=N\NC(=O)c3cccnc3)cc2)cc1C | 1.32% (inactive)
CCC(=O)N(C)C[C@H]1Oc2ncc(-c3ccccc3OC)cc2C(=O)N([C@H](C)CO)C[C@H]1C | 2.4% (inactive)
O=C(C[C@@H]1C[C@@H]2c3cc(NC(=O)C4CCC4)ccc3O[C@@H]2[C@@H](CO)O1)NCCN1CCCCC1 | 1.69% (inactive)
CCC(=O)Nc1ccc(C(=O)Nc2cccc(OC)c2)cc1 | 49.8% (active)
Cc1ccc(S(=O)(=O)NCC[C@@H]2CC[C@@H](NC(=O)CCN3CCCCC3)[C@@H](CO)O2)cc1 | -6.37% (inactive)
C=C(C)CSc1nc(N)c2c3c(sc2n1)CCC3 | 75.4% (active)
CCN1[C@@H]2Cn3c(ccc(-c4cccnc4)c3=O)[C@H]1[C@@H](C(=O)NC1CCCCC1)[C@@H]2CO | -4.32% (inactive)
O=[N+]([O-])c1cc2ccccc2nc1-c1ccccc1 | -3.44% (inactive)
CCCNC(=O)N1[C@H](CNC(=O)c2cccc(F)c2)[C@H](c2ccccc2)[C@@H]1CO | 3.53% (inactive)

SMILES | reporter increase
O=C(NCc1cccnc1)C(=O)Nc1nc(-c2ccccc2)cs1 | 38.2% (inactive)
O=c1c2c(nc3n1CCCCC3)sc1c(O)cccc12 | -22.9% (inactive)
C[C@H]1CCCCO[C@H](CN(C)C(=O)Nc2ccc3c(c2)OCO3)[C@@H](C)CN([C@@H](C)CO)C(=O)c2cc(NC(=O)Nc3ccccc3)ccc2O1 | 10.9% (inactive)
CCc1c(C)c2ccc(OC3CCCCC3=O)cc2oc1=O (stereo not given) | 65.6% (active)
O=C(c1cccnc1)N1C[C@H]2[C@@H](c3ccccc31)[C@H](CO)N2C(=O)C1CCCCC1 | -4.74% (inactive)
Cc1ccc(C)c(N2CCN(C(=O)CCc3nc(-c4cccc(C(F)(F)F)c4)no3)CC2)c1 | 61.9% (active)
Cc1c(C(=O)N2CCCc3ccccc32)sc2nc(-c3ccccc3)cn12 | 69.3% (active)
CC(=O)c1cc(C#N)c(SCC(=O)C(C)(C)C)nc1C | 50.6% (active)
Cc1ccc(C)c(OCc2cc(C(=O)N3CCN(c4cnccn4)CC3)no2)c1 | 3.21% (inactive)
Cc1ccc(C(=O)NC(=S)Nc2ccc(N3CCOCC3)cc2)cc1 | 5.69% (inactive)
COc1ccc(NC(=O)N(C)C[C@H]2OCCCC[C@H](C)Oc3ccc(NS(C)(=O)=O)cc3C(=O)N([C@H](C)CO)C[C@@H]2C)cc1 | 3.29% (inactive)
COc1ccccc1-c1cc2nc(NCc3cccc(Cl)c3)ccn2n1 | -5.22% (inactive)
COC(=O)C[C@@H]1CC[C@@H]2[C@H](COc3ccc(NC(=O)c4ccccc4OC)cc3C(=O)N2C)O1 | -4.7% (inactive)
CCCC(=O)Nc1ccc2c(c1)C(=O)N(C)[C@@H]1CC[C@H](CC(=O)NCCN3CCCCC3)O[C@@H]1CO2 | 0.938% (inactive)
COc1cc(-c2noc(C3CCCN(S(=O)(=O)c4cccc(Cl)c4)C3)n2)cc(OC)c1OC (stereo not given) | 0.345% (inactive)
CN1[C@@H]2CN(C(=O)c3ccc(F)cc3)c3ccccc3[C@@H]2[C@@H]1CO | 2.63% (inactive)
COc1ccccc1CSc1nc2ccccc2[nH]1 | 69.6% (active)
C[C@H](CO)N1C[C@H](C)[C@H](CN(C)C(=O)c2ccncc2)Oc2cc(C#CC3(O)CCCC3)ccc2S1(=O)=O | 2.01% (inactive)
CN(c1ccccc1)S(=O)(=O)c1cccc(NC(=O)Cc2ccc(Cl)cc2)c1 | -11.6% (inactive)
O=C(NC1CCCCC1)N[C@H]1CC[C@H](CCNS(=O)(=O)c2ccc(F)cc2)O[C@H]1CO | 12.9% (inactive)
